# Bioassay records: PubChem, several laboratories
# Sampled rows, rich in hits. Any-hit rate of the full collection: about 1.4%.
# GALR2 ag – GALR2 receptor agonists, primary screen, cell-based; Galanin receptor type 2 (Homo sapiens), O43603; GALR2-expressing cells, agonist activation read-out; activation, % (test concentration not listed); 0.48% of 140,000 active; in the data active = activation above about 5%, passing the limit was not always enough;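 note: 0% = vehicle buffer wells and 100% = reference agonist at full effect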
# GALR2 blocker – GALR2 antagonists in receptor-expressing cells, primary screen; Galanin receptor type 2 (Homo sapiens), O43603; antagonist mode; inhibition, % at 4 µM; 0.39% of 140,000 active;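 note: cells stimulated with galanin 1-16 at roughly its EC80; 0% = agonist challenge control and 100% = basal control without agonist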
# LYP inh 2 – PTPN22 phosphatase inhibitors, primary screen, biochemical, DiFMUP fluorescence, 2 µM; AID 640, 2007; 0.21% of 96,000 active; inhibition, % at 2 µM; recombinant LYP catalytic domain; Tyrosine-protein phosphatase non-receptor type 22 (Homo sapiens), Q9Y2R2;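 active = inhibition at 2 µM at or above a set limit, the screen mean plus 3 SD, cut at about 24% in these data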;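 note: 0% = DMSO with enzyme and 100% = enzyme fully blocked by orthovanadate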
# S1P2 agonist – S1P2 receptor agonists, primary screen, cell-based. Sphingosine 1-phosphate receptor 2 (Homo sapiens), O95136. S1P2-expressing cell line, agonist reporter read-out. activation, % at 4.5 µM. 0.46% of 97,000 active; in the data active = activation above about 16%;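 note: 0% = vehicle low control and 100% = maximal reference agonist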
# Target sequence (O95136 whole entry, looked up): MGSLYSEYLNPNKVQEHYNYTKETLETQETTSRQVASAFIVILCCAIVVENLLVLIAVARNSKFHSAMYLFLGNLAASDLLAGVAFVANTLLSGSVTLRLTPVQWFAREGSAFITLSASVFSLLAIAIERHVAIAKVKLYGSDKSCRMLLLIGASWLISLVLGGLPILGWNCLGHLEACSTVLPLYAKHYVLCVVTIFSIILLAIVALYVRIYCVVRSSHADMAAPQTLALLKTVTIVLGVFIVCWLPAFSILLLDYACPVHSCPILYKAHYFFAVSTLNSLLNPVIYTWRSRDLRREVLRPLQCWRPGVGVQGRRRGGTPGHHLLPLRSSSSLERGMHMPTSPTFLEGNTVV
# PTPN22 act – LYP phosphatase activators, primary screen, biochemical, DiFMUP fluorescence, 2 µM; recombinant LYP; 0 = plate median, 100 = signal doubled; AID 697, 2007; activation, % at 2 µM; Tyrosine-protein phosphatase non-receptor type 22 (Homo sapiens), Q9Y2R2; 0.11% of 96,000 active;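 active = activation at 2 µM above a set limit, the mean plus 5 SD, cut at about 37% in these data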
# S1P2 blocker – human S1P2 receptor antagonists, primary screen, cell-based; inhibition, % at 5 µM; 0.21% of 97,000 active; cell-based S1P2 antagonist assay, inhibition at 5 uM; Sphingosine 1-phosphate receptor 2 (Homo sapiens), O95136; AID 736, 2007; in the data active = inhibition above about 45%;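 note: CRE beta-lactamase reporter cells expressing human S1P2 stimulated with S1P; 0% = agonist at EC80 alone and 100% = agonist plus reference antagonist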
# GALR2 ant conf – GALR2 antagonists, retest of hits, confirmation, cell-based; shares compounds with GALR2 blocker; GALR2-expressing cells, antagonist mode, inhibition; inhibition, % at 4 µM; 60% of 480 active; AID 866, 2007;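 note: cells stimulated with galanin at about its EC80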
# BLA inh counter – inhibitors of NFAT-driven beta-lactamase reporter, confirmation, counter-screen for GALR2 antagonist project, CHO NFAT-bla cells, FRET readout | shares compounds with GALR2 blocker | thapsigargin-stimulated | inhibition, % at 4.2 µM | 36% of 480 active | AID 867, 2007;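 active = inhibition above the mean inhibition across tested compounds plus 3 SD, cut at about 27% in these data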;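 note: 0% = 500 nM thapsigargin stimulated wells and 100% = unstimulated BSA only wells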
# Starred values were filed as active, the others as inactive; . = no result shown. Cut-off read from the data, not from the text of the source, unless noted: active = inhibition above about 27%; inactive = the rest.
SMILES,GALR2 ag,GALR2 blocker,LYP inh 2,S1P2 agonist,PTPN22 act,S1P2 blocker,GALR2 ant conf,BLA inh counter
Cc1sc2ncnc(NCc3ccccc3)c2c1C,-1,29*,-19,-7,19,32,20,14
CC(NC(=O)Cn1ncc(Cl)c(Cl)c1=O)C12CC3CC(CC(C3)C1)C2 (configuration not stated),-1,57*,.,.,.,.,72*,74*
COc1ccc(/C=C(\C#N)C(=O)OCC(=O)Nc2ccc(C(C)(C)C)cc2)cc1,0,-17,.,.,.,.,.,.
C=CCSC(=C(C#N)C#N)c1cc2c([nH]1)CCCC2,-1,31*,-5,-5,6,8,27*,17
O=C(CCn1c(SCC(=O)NCc2ccco2)nc2ccccc2c1=O)NCCc1ccccc1,-1,-6,2,0,-5,15,.,.
CCN(CC)c1ccc(/C=N/Nc2nc3ccccc3[nH]2)cc1,4,42*,.,.,.,.,35*,23
C1CCC(c2nn3c(-c4n[nH]c5c4CCC5)nnc3s2)CC1,1,-9,3,-4,-6,-6,.,.
N#CC(C#N)=C1C=CC=CN1/C(=C\c1ccco1)C(=O)c1ccccc1,0,55*,.,.,.,.,79*,83*
CCC(C(=O)NC1CCCC1)N(Cc1ccc2c(c1)OCO2)C(=O)c1snc(C(N)=O)c1N (configuration not stated),0,-18,-2,-3,1,0,.,.
CCOC(=O)c1c(NC(=O)c2ccc(Cl)cc2)csc1C,-1,3,.,.,.,.,.,.
Cc1cc(C)c(S(=O)(=O)N2CCC(C(=O)NCc3ccc(Cl)cc3Cl)CC2)c(C)c1,-3,-12,-5,-3,6,18,.,.
Cc1cc(Nc2cccc(Cl)c2)nc(NCc2ccccc2)n1,0,31*,.,.,.,.,51*,25
CCOC(=O)Cc1csc(NS(=O)(=O)c2ccc(Cl)cc2)n1,-1,18,.,.,.,.,.,.
CCC(Cc1ccccc1)NC(=O)CCn1cccc1 (configuration not stated),-1,-7,0,-6,0,-7,.,.
C(=N\Nc1nc2ccccc2[nH]1)/c1cccs1,-3,29*,7,-4,-4,15,27,13
Cc1ccc(NC(=O)Cc2nnc(SCC(=O)c3ccc(Br)cc3)n2C)cc1,2,-5,-1,-3,-1,-26,.,.
Cc1ccc(OCC(O)Cn2c(=N)n(Cc3ccccc3)c3ccccc32)cc1 (configuration not stated),-1,10,-1,-4,2,32,.,.
COc1ccc(-c2noc(CCC(=O)Nc3ccc4c(c3)OCCO4)n2)cc1,-5,28*,-6,-5,4,-1,7,10
O=c1cc(-c2ccccc2Cl)oc2cc(O)cc(O)c12,-2,-1,.,.,.,.,.,.
COc1ccccc1NC(=O)c1cc2ccc(O)cc2o/c1=N\O,1,0,0,-2,-2,-2,.,.
COC(=O)Cn1c(=NC(=O)c2sc3ccccc3c2Cl)sc2cc(S(N)(=O)=O)ccc21,0,1,.,.,.,.,.,.
Cc1ccc(NC(=O)CC(O)(C(F)(F)F)C(F)(F)F)c(Br)c1,-4,28*,2,-9,-2,-2,10,5
CC(=O)Nc1sc(C)c(C)c1C(=O)OCC(=O)Nc1cc(S(=O)(=O)N2CCCCC2)ccc1Cl,-1,3,.,.,.,.,.,.
Cc1ccc(NC(=O)/C=C/c2ccco2)nc1,0,34*,.,.,.,.,23,48*
CCOC(=O)c1c(NC(=O)Cn2cnc3scc(-c4ccc(C)cc4)c3c2=O)sc(C)c1C,0,-10,.,.,.,.,.,.
SMILES,GALR2 ag,GALR2 blocker,LYP inh 2,S1P2 agonist,PTPN22 act,S1P2 blocker,GALR2 ant conf,BLA inh counter
N#C/C(=C\c1c(N2CCC(C(N)=O)CC2)nc2ccccn2c1=O)C(=O)NCc1ccco1,0,2,.,.,.,.,.,.
O=C1C=C(NCc2ccccc2)CCC1,0,-8,.,.,.,.,.,.
CCOC(=O)CSc1nc(C)cc(=O)[nH]1,-3,32*,-6,-11,5,-3,4,-6
Cc1cccc(OCCSCc2nc3ccccc3[nH]2)c1,-2,2,9,-7,-7,8,.,.
Cc1ccc2[nH]c3c(N4CCCCCC4)ncnc3c2c1,1,38*,-2,-10,-1,92*,42*,14
CC(NC(=O)Nc1nnc(C(F)(F)F)s1)(C(F)(F)F)C(F)(F)F,-2,38*,3,-2,-3,25,22,8
CC(=O)c1ccc(NC(=O)c2cc3nc4c(c(C(F)(F)F)n3n2)CCCC4)cc1,-1,31*,10,-1,-12,-19,2,1
COc1ccc(/C=C(/C(=O)c2cccs2)N2C=CC=CC2=C(C#N)C#N)cc1,3,38*,.,.,.,.,66*,55*
Cn1cnc([N+](=O)[O-])c1S(=O)(=O)c1cccc(Cl)c1,-4,47*,.,.,.,.,43*,21
COc1cc(OC)c(C2N(c3ccccn3)C(=O)C3CCCN32)cc1OC (configuration not stated),-2,-4,3,-1,-5,-3,.,.
